Assay outcomes from PubChem BioAssay.
This is a sample that favours compounds with a hit; in the whole collection about 7.5% have one here.
ELG1 genotox: genotoxicity induction in ELG1-luciferase HEK293T cells; AID 504466; Potency, µM (series often up to 46 µM), for the others: at the top dose activity change, positive = activation, hits mostly activators; HEK293T ELG1-luciferase reporter, luminescence, 16 h; 330,000 tested, 1.3% active; note: % of control where 0% means no effect; nearly all actives have a fitted effect of over 60% in size
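Genotoxicity was scored as increased ELG1-luciferase reporter signal, measured by ONE-Glo luminescence (30 min, room temperature). Compound or vehicle exposure of the HEK293T reporter cells lasted 16 hr at 37°C.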
KinaseGlo FLuc: blocks Kinase-Glo luciferase, a counter-screen artifact | Potency, µM (top dose mostly 38.3 µM), without a hit: at the top dose activity change, negative = inhibition, actives largely listed as inhibitors | Q27757 | Kinase-Glo luciferase, ATP luminescence, 8 min | 200,000 tested, 0.28% active; note: % is set by controls: 0 for no effect and ±100 for the full control effect; nearly all actives have a fitted effect of over 60% in size
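Compound is pinned into ATP-containing buffer (10 uM ATP, imidazole pH 7.2, 7 mM MgCl2). Kinase-Glo luciferase reagent is then added. Light output is recorded following an 8-min room-temperature incubation.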
NPC1 promoter act: activates the NPC1 promoter; Huh7 NPC1 promoter luciferase reporter, 24 h; Potency, µM (doses to about 9.22 µM), inactives show at the top dose activation, actives largely listed as activators; 320,000 tested, 2.4% active; AID 485313; note: % of control where 0% means no effect; nearly all actives have a fitted effect of over 60% in size
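NPC1 promoter–luciferase Huh7 cells; 24 h compound; luminescence.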
SMN2 splice up: SMN2 splice variant enhancement | HEK293 SMN2-luciferase splicing reporter, luminescence, 30-36 h | Potency, µM (top dose mostly 46.1 µM), for inactives: top-dose activity change, positive = activation, most hits filed as activators | 210,000 tested, 2.8% active; note: % of control where 0% means no effect; nearly all actives have a fitted effect of over 55% in size
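HEK293 cells carry an SMN2 minigene-luciferase reporter in which exon 7 inclusion puts luciferase in frame. Cells were seeded at 2000 cells/well, attached for 10-12 hours, then exposed to compounds for 30-36 hours at 37C before ONE-Glo luminescence.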
Rab9 promoter act: activates the Rab9 promoter. Huh7 Rab9 promoter-luciferase reporter, luminescence, 24 h. Potency, µM (top dose mostly 9.22 µM), for the others: at the highest dose activation, negative = inhibition, actives largely listed as activators. 320,000 tested, 2.8% active. AID 485297; note: % of control where 0% means no effect; nearly all actives have a fitted effect of over 60% in size
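Promoter activation is measured as luciferase luminescence in Huh7 cells stably transfected with a Rab9 promoter–luciferase construct, following 24 h compound exposure at 37 °C and 10 min reagent incubation at ambient temperature.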
FLuc counter: inhibits or activates purified firefly luciferase, miR-21 counter-screen. purified FLuc, Km substrates, luminescence inhibition. 360,000 tested, 6.9% active. AID 588342. Potency, µM (titrated, usually from 57.5 µM), without a hit: top-dose activity change, negative = inhibition, most hits filed as inhibitors;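 note: plate controls were vehicle for no effect and reference inhibitor for full effect; nearly all actives have a fitted effect of over 55% in size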
Target sequence (P08659 whole entry, looked up): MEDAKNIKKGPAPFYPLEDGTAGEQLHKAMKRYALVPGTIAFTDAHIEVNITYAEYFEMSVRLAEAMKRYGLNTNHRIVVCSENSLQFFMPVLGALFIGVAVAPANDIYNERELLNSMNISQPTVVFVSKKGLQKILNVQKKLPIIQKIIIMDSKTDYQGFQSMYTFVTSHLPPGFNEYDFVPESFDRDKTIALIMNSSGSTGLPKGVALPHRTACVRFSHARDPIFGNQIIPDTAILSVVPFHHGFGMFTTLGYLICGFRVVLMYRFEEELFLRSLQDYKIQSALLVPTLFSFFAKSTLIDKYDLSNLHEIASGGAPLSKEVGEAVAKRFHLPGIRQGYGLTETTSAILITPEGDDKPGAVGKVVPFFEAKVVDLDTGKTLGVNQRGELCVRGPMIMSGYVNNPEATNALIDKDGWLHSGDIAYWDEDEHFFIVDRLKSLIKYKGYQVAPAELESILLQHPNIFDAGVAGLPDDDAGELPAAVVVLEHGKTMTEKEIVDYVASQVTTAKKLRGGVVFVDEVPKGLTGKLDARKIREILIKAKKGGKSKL
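Purified P. pyralis luciferase, 10 nM final, with Km-level 10 uM D-luciferin and 10 uM ATP in 50 mM Tris acetate pH 7.5, 10 mM Mg acetate, 0.01% Tween-20, 0.05% BSA; 6-point qHTS titration about 60 µM downward; luminescence read.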
* marks the source's active call; other numbers are inactive results; ? = inconclusive; nt = not tested or not shown; [ ] = another dose, or the depositor's remark. Calls come from the whole dose curve; as a rule, active = well fitted curve in the direction sought with a large enough effect; inconclusive = small, poorly fitted or top-dose-only effect, or another doubt; inactive = no such curve, though single readings can be large; an effect the other way counts as inactive or inconclusive. Potency is the fitted concentration of half-maximal effect.

SMILES | ELG1 genotox | KinaseGlo FLuc | NPC1 promoter act | SMN2 splice up | Rab9 promoter act | FLuc counter
O=C(N/N=C/c1ccccc1Cl)c1n[nH]c2c1CCCC2 | 0.291µM* | 3.16µM* | 0.631µM* | 0.355µM* | ? | 0.213µM*
O=C(NCc1cccs1)c1ccncc1 | -2.8% | 4.2% | -1.3% | 4.0% | 2.8% | 1.3%
COC(=O)[C@]1(Cc2ccccc2)N[C@H](c2ccc(-c3cc(C(C)=O)cs3)cc2)[C@@H]2C(=O)N(C)C(=O)[C@@H]21 | -11.0% | nt | -13.5% | nt | -6.1% | 1.4%
COc1ccc(S(=O)(=O)N2CCC(C(=O)Nc3nccs3)CC2)cc1 | ? | nt | 2.82µM* | nt | ? | 12µM*
COC(=O)[C@@H](Cc1c[nH]c2ccccc12)NC(=O)c1ccc2c(c1)OCO2 | ? | nt | 0.8% | nt | 2.9% | 0.477µM*
N#C/C(=C\c1ccc(N2CCCCC2)o1)C(N)=O | 7.5% | -2.3% | 14.6% | nt | 7.2% | ?
Cc1ccc(CNC(=O)c2sc3nc[nH]c(=O)c3c2C)cc1 | nt | nt | nt | nt | nt | -8.5%
CCCOC(=O)c1ccc(-c2ccc(C=O)o2)cc1 | ? | -2.4% | ? | 1.26µM* | ? | 13.5µM*
C=CCNc1nc(N)c(C(=O)Nc2cc(C)on2)s1 | 15.5% | -4.2% | ? | 11.2µM* | ? | 16.9µM*
O=C(CNC(=O)/C=C/c1ccco1)N=Nc1c(O)[nH]c2ccccc12 | 1.1% | nt | -4.9% | nt | -1.5% | -5.2%
CCC[C@H]1C[C@H](C(=O)N[C@H]([C@@H]2O[C@H](SC)[C@@H](O)[C@H](O)[C@@H]2O)[C@H](C)O)N(C)C1 | nt | 1.6%[17.1 µM] | nt | -2.5%[20.6 µM] | nt | nt
CSc1ncccc1C(=O)Nc1ccncc1 | 1.6% | nt | 12.3% | nt | -5.2% | 3.3%
COc1cccc2cc(C(=O)NCCC3=CCCCC3)c(=O)oc12 | 4.8% | -0.2% | -0.8% | 12.8% | 2.9% | ?
COc1ccc(OCc2cc(C(=O)NC3Cc4ccccc4C3)no2)c(Cl)c1 | -5.1% | nt | -23.7% | nt | -10.4% | 2.6%
Cc1ccc(-n2c(C)cc(C(=O)COC(=O)c3ccc[nH]c3=O)c2C)cc1 | ? | -5.0% | 0.316µM* | 2.51µM* | 0.398µM* | 2.69µM*
Cn1cc(Cl)c(C(=O)Nc2cccc(Cl)c2Cl)n1 | -0.6% | 1.2% | 18.2% | 56.2% | 25.6% | 0.4%
CCOC(=O)Cc1csc(NC(=O)COc2ccc(OC)cc2)n1 | 3.4% | 1.5% | -1.2% | 1.8% | -2.1% | 19µM*
O=C(CSc1ncnc2ccccc12)c1ccc2c(c1)OCCO2 | ? | nt | ? | nt | 2.82µM* | 3.38µM*
CCOC(=O)c1sc(Nc2nc3cc4c(cc3s2)OCO4)cc1C | 1.7% | -0.4% | ? | ? | ? | 2.69µM*
CCC(=O)N1CCc2cc(S(=O)(=O)NC(CC(C)C)C(=O)NCCc3ccccc3)ccc21 (stereo not given) | nt | nt | nt | 5.2% | nt | -4.3%
Cc1[nH]c2ccccc2c1/C=N/NC(=O)CCC(=O)NCc1ccccc1 | -0.1% | -2.7% | -6.2% | nt | -3.5% | -0.5%
O=C(Nc1ccc(NC(=O)C2CC2)nc1)c1ccccn1 | ? | nt | 0.562µM* | nt | 1.26µM* | 6.75µM*
C=C(C)CN=C1NN=C(c2cc(C)n(-c3ccc(C)cc3)c2C)CS1 | 0.2% | 1.3% | ? | ? | ? | 8.49µM*
COCC(=O)Nc1ccc2c(c1)OCC(=O)N2Cc1ccccc1F | 0.7% | nt | -0.7% | nt | -0.6% | -2.5%
COc1cccc(/C=N/Nc2ncc(C)c(=O)[nH]2)c1OC | 9.8% | nt | -3.5% | nt | 0.4% | 0.2%
O=C(CSc1ncccn1)Nc1ccc2c(c1)CCC2 | 3.9% | nt | -5.2% | nt | 23.3% | 21.3µM*
Cc1nc(N)sc1N=Nc1ccc(F)cc1 | 11.6µM* | -2.1% | ? | 11.8% | ? | 12µM*
Cc1ccc(Cn2nc(C)c(NC(=O)c3noc4c3CCCCC4)c2C)cc1 | -7.6% | -3.0% | -0.9% | -32.6% | 1.0% | 1.7%
CCCCNC(=O)c1ccc2nc(-c3ccco3)c(-c3ccco3)nc2c1 | 0.8% | -4.0% | 1.9% | -8.8% | 3.9% | ?
COc1ccc(C(=O)/C=C/c2ccccc2)c(OC)c1 | 4.4% | nt | ? | nt | ? | 4.78µM*
